esBAF inh: Bmi1 luciferase reporter increase in mESCs, primary screen, esBAF inhibitor project, mouse ES cells, Bmi1 luciferase knock-in, single point. 24 h; 100% = twice the neutral-well signal. reporter increase, % at 12.5 µM. actives 2% (n = 350,000). AID 602393, 2012; in the data active means activation above about 40%;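 further: 0% = median of the plate's neutral control wells and 100% = double that signal; a rise in the Bmi1 reporter signal indicates esBAF inhibition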
Wnt bcat act: Wnt/beta-catenin pathway activators, primary screen, cell-based, plate reader, single point; actives 1.2% (n = 300,000); Wnt/beta-catenin reporter cell assay, activator; activation, % at 9.35 µM; in the data active means activation above about 30%, passing the limit was not always enough;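 further: 0% = neutral control wells and 100% = positive control wells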
FGF22 binding: binders of human FGF22 protein, primary screen, FGF22 synaptogenesis inhibitor project, biophysical, thermal shift, single point | Fibroblast growth factor 22 (Homo sapiens), Q9HCT0 | recombinant FGF22 thermal shift, SYPRO orange fluorescence; percent of sucrose octasulfate shift, DMSO zero | activity (Tm shift, normalised), % at 9.99 µM | actives 1.5% (n = 340,000);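 active means mean Tm shift, scaled 0 neutral to 100 positive control, at about 1.3% or above, every replicate too, limit read from the data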
MITF TRPM1 HTS: activators of MITF-driven TRPM1 promoter reporter, primary screen, cell-based, SK-MEL-5, luciferase, single point; SK-MEL-5 TRPM1-promoter luciferase, 24 h; % of positive control, neutral wells = 0; activation, % at 12.5 µM; actives 0.75% (n = 300,000); AID 588334, 2011;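 active means mean activation of at least 80% with every replicate also reaching 80%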;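 further: 0% = neutral control wells and 100% = parthenolide positive control wells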
AF4-AF9 inh: inhibitors of AF4 peptide binding to AF9, primary screen, biochemical, AlphaScreen, biotin-AF4 peptide, FLAG-AF9, single point. inhibition, % at 10 µM. actives 0.47% (n = 350,000). AID 651704, 2012;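 active means every replicate reaching a set inhibition limit, whatever the replicate mean, cut at about 25% in these data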;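 further: 0% = plate neutral control median and 100% = total signal loss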
Target sequence (P42568 whole entry, looked up): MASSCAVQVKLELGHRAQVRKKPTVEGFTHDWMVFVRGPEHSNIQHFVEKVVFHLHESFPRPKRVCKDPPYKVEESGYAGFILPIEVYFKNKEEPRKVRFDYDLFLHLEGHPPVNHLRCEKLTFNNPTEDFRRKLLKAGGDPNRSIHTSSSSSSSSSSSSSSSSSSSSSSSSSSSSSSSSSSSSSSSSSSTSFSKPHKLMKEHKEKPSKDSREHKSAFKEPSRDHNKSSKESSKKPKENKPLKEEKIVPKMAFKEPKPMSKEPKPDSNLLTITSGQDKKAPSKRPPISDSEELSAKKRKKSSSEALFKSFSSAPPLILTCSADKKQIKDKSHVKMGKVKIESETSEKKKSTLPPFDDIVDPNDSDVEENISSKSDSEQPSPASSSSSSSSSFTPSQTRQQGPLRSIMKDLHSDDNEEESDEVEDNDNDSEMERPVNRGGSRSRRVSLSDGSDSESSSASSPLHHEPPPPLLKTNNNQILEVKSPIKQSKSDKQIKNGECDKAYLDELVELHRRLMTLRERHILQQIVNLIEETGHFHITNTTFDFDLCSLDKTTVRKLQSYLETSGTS
SMARCA2 activ: SMARCA2 (BRM) function activators, primary screen, cell-based, luminescence, high throughput | MG213 cells, MMTV-luciferase reporter, dexamethasone, overnight | activation, % at 9.1 µM | actives 1% (n = 370,000); in the data active means activation above about 7.8%;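 further: 0% = vehicle wells and 100% = reference activator wells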
* hit, by the source's call; ? = inconclusive; / = not tested or not shown. Most compounds without a hit are left out; they make up all but 4.3% or so of the library.

SMILES	esBAF inh	Wnt bcat act	FGF22 binding	MITF TRPM1 HTS	AF4-AF9 inh	SMARCA2 activ
COc1cccc(C=NNc2nc3ccccc3s2)c1OC	/	50.9*	0.1	42.7	-0.7	6.1
CC=Cc1ccc2n(c1=O)C[C@@H]1[C@@H](CO)[C@H](C(=O)NCC3CC3)[C@H]2N1Cc1ccccc1OC (mixture of isomers)	8.1	/	0.2	/	0.3	/
O=C(Nc1nccs1)c1ccc2sc([C@H]3C[C@H](O)[C@@H](CO)O3)nc2c1	36.6	26.9	-0.1	/	0.1	-0.9
CN1CCN(C(=O)C[C@@H]2CC[C@H]3[C@@H](COc4ccc(NC(=O)c5cccs5)cc4C(=O)N3C)O2)CC1	2.5	/	0.1	/	0.3	/
Nc1ccccc1-c1ccccc1N	/	3.3	44.1*	-4.8	0.1	0.5
CN1CCN(/N=C/c2ccc(-c3ccccc3)cc2)CC1	34.6	12.4	0.2	?	34.8*	2.2
O=S(=O)(N[C@H]1CC[C@@H](CCNS(=O)(=O)c2ccccc2Cl)O[C@H]1CO)c1ccccc1	-0.7	/	0.0	/	-0.9	/
COC(=O)c1ccc(OCC(O)CN2C(=O)c3ccccc3S2(=O)=O)cc1 (stereo not drawn)	/	-1.2	43.0*	6.0	0.7	-0.2
C[C@@H]1CN([C@@H](C)CO)S(=O)(=O)c2ccc(/C=C/c3ccccc3)cc2O[C@H]1CN(C)C(=O)Nc1ccc(F)cc1	-3.3	/	1.6*	/	0.7	/
COc1ccc(-c2ccc3c(c2)O[C@H](CN(C)C(=O)Nc2ccccc2F)[C@H](C)CN([C@@H](C)CO)S3(=O)=O)cc1	-2.2	/	0.0	/	3.8	/
CN(c1cccc(NC(=O)CN(c2cccc(F)c2)S(C)(=O)=O)c1)S(C)(=O)=O	-6.9	-1.2	43.0*	2.1	-1.7	-0.1
CCOC(=O)/C(C#N)=C/Nc1ccccc1OC	47.4*	/	/	116.8*	/	4.1
CC(C)CC(=O)Nc1nnc(SCC(=O)Nc2ccc3c(c2)OCO3)s1	/	0.4	/	3.5	/	2.5
Cc1ccc(/C=C/C(=O)N2CCCC(C)C2)cc1 (stereo not drawn)	/	-1.7	-0.1	87.9*	-1.4	0.0
C[C@@H]1CCCCO[C@H](CN(C)Cc2ccc(Cl)c(Cl)c2)[C@@H](C)CN([C@@H](C)CO)C(=O)c2cc(N(C)C)ccc2O1	-2.3	/	-1.1	/	60.8*	/
Oc1ccc(-c2csc(Nc3ncccn3)n2)cc1O	/	3.5	-0.1	24.9	7.1	-0.1
Cc1sc2ccccc2c1CNC[C@H]1O[C@@H](n2cnc(C(N)=O)n2)[C@H](O)[C@@H]1O	-4.3	-1.7	43.5*	-4.3	-5.1	-2.2
CO[C@@H]1CN(C)C(=O)c2cc(NC(=O)C3CC3)ccc2OC[C@@H](C)N(C(=O)c2cccnc2)C[C@@H]1C	-1.0	/	0.1	/	7.2	/
Cn1nnnc1SCC(=O)Nc1ncc(Cl)cc1Cl	-3.6	-0.4	0.1	3.4	-17.2	-2.3
C[C@@H]1CN([C@@H](C)CO)C(=O)c2cc(NC(=O)Nc3ccc(F)cc3)ccc2O[C@@H](C)CCCCO[C@@H]1CN(C)C(=O)Nc1ccc2c(c1)OCO2	/	/	-0.4	/	1.0	/
C[C@H]1CN([C@@H](C)CO)C(=O)c2cc(NS(=O)(=O)c3ccc(F)cc3)ccc2O[C@@H]1CN(C)C(=O)NC1CCCCC1	0.0	/	-0.3	/	-3.2	/
CN(C)S(=O)(=O)c1ccc(N=Cc2c(C(F)(F)F)[nH][nH]c2=O)cc1	-4.8	1.1	43.6*	-10.0	-6.7	-1.9
CCC(=O)Nc1nnc(/C=C/c2ccccc2)s1	60.7*	1.2	0.1	76.1	2.9	2.0
OC1CCN(c2c3c(nc4cc(-c5cccc(F)c5)nn24)CCCC3)CC1	103.6*	4.8	0.0	87.6*	-35.7	2.5
COc1ccc(CCCc2n[nH]c(=S)o2)cc1C	-6.3	2.5	43.2*	-6.5	-4.8	-4.3
